Results on six compounds are retold here after PubChem BioAssay.

Molecules are shown by their SMILES. The source made the active and inactive calls.

Experiment [1] addresses Albumin (Bos taurus) (UniProt P02769). The experiment is described as follows: compounds binding labelled BSA control protein – biochemical, small-molecule microarray, Alexa647 label, 635/667 nm fluorescence, artefact control for SMM control protein annotation, profiling panel (AID 1118).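 Note: score merges 667 nm emission intensity and signal-to-noise per printed compound spot.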 The following applies: BSA-A647 binding, fluorescence 635 nm, higher = more signal.
Experiment [2] in a line: probe aXIP binding to arrayed compounds – biochemical, NeuroSMM set, 635/667 nm fluorescence, primary screen (AID 1119).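 Note: probe is the protein aXip251-270 applied at 1 µg/mL to compound-printed slides; binding of probe to printed compounds measured as 667 nm fluorescence plus signal to noise.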 The following applies: small-molecule microarray, higher = more signal, called active from +8 up or from −8 down.
A short description of experiment [3]: probe aNOTCH3 binding on compound microarray – biochemical, small-molecule microarray, 635/667 nm fluorescence, primary screen (AID 1120).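 Note: probe is a biotin-tagged antibody raised against NOTCH3 rather than NOTCH3 protein; score merges spot fluorescence near 667 nm with spot signal to noise.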 The following applies: higher = more signal.
A short description of experiment [4]: probe aNOTCH2 binding on compound microarray – biochemical, small-molecule microarray, 635/667 nm fluorescence, primary screen (AID 1121).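 Note: score merges feature fluorescence read at 667 nm with its signal to noise.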 Conditions: higher = more signal.
Experiment [5] deals with Carbonic anhydrase 2 (Homo sapiens) (UniProt P00918). In words: compounds binding carbonic anhydrase 2 – biochemical, small-molecule microarray, Alexa647-labelled CAII, profiling panel (AID 1122). The following applies: CAII-A647 binding fluorescence, higher = more signal.
Experiment [6] is described as follows: COS7 lysate on small-molecule microarray, probe aHis, 635 nm (AID 1123).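 Note: z-score combines 667nm fluorescence intensity with signal-to-noise per printed compound spot.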 The following applies: COS7 cell lysate, fluorescence, higher = more signal.
A short description of experiment [7]: probe aLAP1 signal on lysate-treated microarray – cell lysate, small-molecule microarray, COS7 lysate, primary screen (AID 1124).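 Note: lysate comes from COS7 cells expressing LAP1 and is applied at 0.3 µg/mL; score merges spot fluorescence near 667 nm with signal-to-noise over triplicate slides.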 The following applies: probe aLAP1, fluorescence, higher = more signal.
The test system of experiment [8] is Sam68 (KHDRBS1). The experiment is described as follows: compounds binding KHDRBS1 protein – biochemical, small-molecule microarray, 635 nm fluorescence, primary screen (AID 1125).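 Note: score merges 667 nm channel intensity with signal to noise over triplicate slides.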 Conditions: higher = more signal.
The test system of experiment [9] is Chordin-like protein 2 (CHRDL2). The experiment is described as follows: compounds binding chordin-like 2 – biochemical, small-molecule microarray, 635 nm fluorescence, primary screen (AID 1126).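 Note: printed compound slides probed with Chrdl2 protein at 4 µg/mL for 1 h at 4 C; score merges 667 nm emission intensity with signal to noise over three replicate slides.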 Conditions: fluorescence 635 nm, higher = more signal.
In experiment [10] the target is Concanavalin-A (Canavalia ensiformis) (UniProt P02866). In words: compounds binding concanavalin A lectin – biochemical, small-molecule microarray, Alexa647 label, 635 nm, artefact control for SMM control protein annotation, primary screen (AID 1127).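 Note: z combines 667 nm emission intensity with signal-to-noise across three replicate slides.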 The following applies: ConA-A647 binding fluorescence, higher = more signal.
Experiment [11] can be described thus: compounds binding Alexa647 anti-His antibody – biochemical, small-molecule microarray, 635 nm fluorescence, artefact control for SMM control protein annotation, primary screen (AID 1128).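 Note: score merges feature fluorescence with signal-to-noise for each printed compound spot.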 Conditions: higher = more signal.
The subject of experiment [12] is Human papillomavirus type 1a E7 protein (residues 1-88). The experiment is described as follows: HPV1a E7 small-molecule binders, primary screen, biochemical, small-molecule microarray, residues 1-88, 635 nm (AID 1129). The following applies: small-molecule microarray binding, fluorescence 635 nm; higher = more signal.
The target of experiment [13] is Focal adhesion kinase 1 (Homo sapiens) (UniProt Q05397). The experiment is described as follows: PTK2 protein binding on printed compound slides – biochemical, small-molecule microarray, 635/667 nm fluorescence, BSA, DTT, primary screen (AID 1130).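 Note: composite of spot emission at 667 nm and signal to noise over triplicate slides.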 The following applies: 635 nm fluorescence, higher = more signal.
Experiment [14] relates to Fibrinogen (Alexa647-labelled). The experiment is described as follows: Alexa647-fibrinogen binding to printed small molecules – biochemical, small-molecule microarray, 635/667 nm fluorescence, artefact control for SMM control-protein annotation, profiling panel (AID 1131).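 Note: z-score merges 667 nm fluorescence with per-spot signal-to-noise over triplicate slides.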 The following applies: fibrinogen-A647 binding fluorescence, higher = more signal.
Experiment [15] concerns the target Follistatin (Homo sapiens) (UniProt P19883). The experiment is described as follows: FST protein binding to printed compounds – biochemical, small-molecule microarray, 635/667 nm fluorescence, primary screen (AID 1132). Conditions: 635 nm fluorescence, higher = more signal.
Experiment [16] has as its target Fibroblast growth factor 2 (Homo sapiens) (UniProt P09038). In words: basic fibroblast growth factor binding to printed compounds – biochemical, small-molecule microarray, 635/667 nm fluorescence, primary screen (AID 1133). Conditions: FGF2, fluorescence 635/667, higher = more signal.
Experiment [17] is described as follows: JC-1 mitochondrial potential readout, lung cancer cells – cell-based, A549, JC-1 fluorescence, basal, 24 h, 100 nL, profiling panel (AID 1138).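 Note: A549 lung adenocarcinoma cells under basal conditions with no added stimulus; test concentration not given here.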 The following applies: higher = more signal.
In experiment [18] the test system is Lefty1. The experiment is described as follows: Lefty1 protein binding to printed compounds – biochemical, small-molecule microarray, 635/667 nm fluorescence, primary screen (AID 1139). Conditions: fluorescence 635/667, higher = more signal.
Experiment [19] relates to wheat germ agglutinin (Triticum aestivum), Alexa647-labelled. The experiment is described as follows: Alexa647-WGA lectin binding to printed small molecules – biochemical, small-molecule microarray, 635/667 nm fluorescence, artefact control for SMM control-protein annotation, profiling panel (AID 1140).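 Note: score merges 667 nm feature emission with signal to noise over triplicate slides.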 The following applies: WGA-A647 binding, 635 nm fluorescence, higher = more signal.

The target of experiment [20] is Luciferin 4-monooxygenase (Photinus pyralis) (UniProt P08659). The experiment is described as follows: inhibition of purified Photinus pyralis luciferase – biochemical, luminescence, purified enzyme, 2006 set, primary screen (AID 1141).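 Note: cell-free assay with purified firefly luciferase at 100 ng per well in PBS; test concentration not given here.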 Conditions: purified firefly luciferase, SteadyGlo luminescence, 30 min; higher = more signal, called active from +8 up or from −8 down.
Sequence of Luciferin 4-monooxygenase (Photinus pyralis) (P08659 whole entry, looked up): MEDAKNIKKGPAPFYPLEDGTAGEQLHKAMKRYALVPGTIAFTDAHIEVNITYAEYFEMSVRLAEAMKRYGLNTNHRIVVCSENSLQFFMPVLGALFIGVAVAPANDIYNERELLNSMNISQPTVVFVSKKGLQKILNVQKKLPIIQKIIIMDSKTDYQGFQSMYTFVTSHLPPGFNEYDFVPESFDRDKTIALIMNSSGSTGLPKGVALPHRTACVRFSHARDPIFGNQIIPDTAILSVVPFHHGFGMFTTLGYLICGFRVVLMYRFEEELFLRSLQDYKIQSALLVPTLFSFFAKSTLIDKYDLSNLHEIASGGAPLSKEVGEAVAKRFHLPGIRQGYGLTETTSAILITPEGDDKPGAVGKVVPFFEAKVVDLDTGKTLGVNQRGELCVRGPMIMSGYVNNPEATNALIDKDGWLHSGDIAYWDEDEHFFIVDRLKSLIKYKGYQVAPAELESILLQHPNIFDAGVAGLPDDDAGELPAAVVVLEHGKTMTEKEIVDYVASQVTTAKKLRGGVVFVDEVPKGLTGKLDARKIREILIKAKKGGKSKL

Sequence of Focal adhesion kinase 1 (Homo sapiens) (Q05397 whole entry, looked up): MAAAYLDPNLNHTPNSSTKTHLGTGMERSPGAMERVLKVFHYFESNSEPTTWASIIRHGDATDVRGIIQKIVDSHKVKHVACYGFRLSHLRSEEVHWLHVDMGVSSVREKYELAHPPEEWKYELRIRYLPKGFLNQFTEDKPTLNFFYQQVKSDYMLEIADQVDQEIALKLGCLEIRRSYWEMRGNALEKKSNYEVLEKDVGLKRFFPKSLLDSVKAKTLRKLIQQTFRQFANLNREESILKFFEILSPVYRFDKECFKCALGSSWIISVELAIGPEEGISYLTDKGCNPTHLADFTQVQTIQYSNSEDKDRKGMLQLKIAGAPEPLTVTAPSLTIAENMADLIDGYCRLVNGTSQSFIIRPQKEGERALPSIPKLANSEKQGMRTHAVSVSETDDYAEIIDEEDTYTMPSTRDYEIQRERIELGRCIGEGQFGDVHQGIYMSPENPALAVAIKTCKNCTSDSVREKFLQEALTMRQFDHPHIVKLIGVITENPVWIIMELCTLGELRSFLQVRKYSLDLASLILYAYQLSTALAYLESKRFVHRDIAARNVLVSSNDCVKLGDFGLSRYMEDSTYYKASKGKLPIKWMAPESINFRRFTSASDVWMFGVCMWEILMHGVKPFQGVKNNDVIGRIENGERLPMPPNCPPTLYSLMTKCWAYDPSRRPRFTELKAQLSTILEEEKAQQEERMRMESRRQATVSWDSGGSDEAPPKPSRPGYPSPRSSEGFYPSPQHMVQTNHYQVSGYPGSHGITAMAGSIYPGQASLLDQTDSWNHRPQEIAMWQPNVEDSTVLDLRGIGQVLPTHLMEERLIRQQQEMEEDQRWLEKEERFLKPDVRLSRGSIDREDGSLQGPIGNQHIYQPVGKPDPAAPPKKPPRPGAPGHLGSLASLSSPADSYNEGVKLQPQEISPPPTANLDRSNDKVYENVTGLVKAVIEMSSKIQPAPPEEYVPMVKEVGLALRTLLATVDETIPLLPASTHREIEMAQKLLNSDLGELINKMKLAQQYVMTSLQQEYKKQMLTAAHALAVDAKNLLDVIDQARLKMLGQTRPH
Sequence of Concanavalin-A (Canavalia ensiformis) (P02866 whole entry, looked up): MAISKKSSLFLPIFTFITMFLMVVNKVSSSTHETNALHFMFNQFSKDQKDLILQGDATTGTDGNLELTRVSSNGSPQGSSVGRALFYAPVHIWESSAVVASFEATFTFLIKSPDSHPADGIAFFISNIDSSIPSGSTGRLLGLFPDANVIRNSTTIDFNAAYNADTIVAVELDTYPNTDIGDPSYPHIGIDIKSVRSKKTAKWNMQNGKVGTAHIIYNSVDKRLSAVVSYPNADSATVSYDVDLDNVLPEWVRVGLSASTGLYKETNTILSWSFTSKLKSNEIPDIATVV
Sequence of Albumin (Bos taurus) (P02769 whole entry, looked up): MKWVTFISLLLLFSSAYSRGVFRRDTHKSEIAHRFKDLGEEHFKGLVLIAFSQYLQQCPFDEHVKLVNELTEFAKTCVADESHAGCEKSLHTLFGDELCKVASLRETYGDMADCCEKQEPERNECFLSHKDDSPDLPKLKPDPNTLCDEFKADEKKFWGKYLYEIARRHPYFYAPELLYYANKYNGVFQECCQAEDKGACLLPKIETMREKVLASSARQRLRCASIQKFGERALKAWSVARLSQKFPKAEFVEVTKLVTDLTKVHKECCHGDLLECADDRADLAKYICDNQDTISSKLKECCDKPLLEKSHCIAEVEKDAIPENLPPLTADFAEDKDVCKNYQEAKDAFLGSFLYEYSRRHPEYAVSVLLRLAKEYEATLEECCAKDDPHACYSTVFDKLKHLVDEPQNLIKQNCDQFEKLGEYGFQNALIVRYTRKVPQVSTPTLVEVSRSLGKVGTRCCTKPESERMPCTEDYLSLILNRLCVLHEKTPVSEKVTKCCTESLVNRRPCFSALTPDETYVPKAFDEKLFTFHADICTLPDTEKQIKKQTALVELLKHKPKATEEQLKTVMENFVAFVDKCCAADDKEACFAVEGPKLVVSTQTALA
Sequence of Follistatin (Homo sapiens) (P19883 whole entry, looked up): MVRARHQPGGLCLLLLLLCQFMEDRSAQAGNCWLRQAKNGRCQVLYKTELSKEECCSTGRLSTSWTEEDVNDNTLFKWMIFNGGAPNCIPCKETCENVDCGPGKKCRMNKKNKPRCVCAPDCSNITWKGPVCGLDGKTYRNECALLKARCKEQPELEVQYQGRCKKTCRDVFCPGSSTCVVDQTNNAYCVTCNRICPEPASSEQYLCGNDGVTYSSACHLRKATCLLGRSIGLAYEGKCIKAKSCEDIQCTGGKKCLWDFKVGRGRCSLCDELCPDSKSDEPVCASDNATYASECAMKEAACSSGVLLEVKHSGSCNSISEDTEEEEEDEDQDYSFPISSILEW
Sequence of Fibroblast growth factor 2 (Homo sapiens) (P09038 whole entry, looked up): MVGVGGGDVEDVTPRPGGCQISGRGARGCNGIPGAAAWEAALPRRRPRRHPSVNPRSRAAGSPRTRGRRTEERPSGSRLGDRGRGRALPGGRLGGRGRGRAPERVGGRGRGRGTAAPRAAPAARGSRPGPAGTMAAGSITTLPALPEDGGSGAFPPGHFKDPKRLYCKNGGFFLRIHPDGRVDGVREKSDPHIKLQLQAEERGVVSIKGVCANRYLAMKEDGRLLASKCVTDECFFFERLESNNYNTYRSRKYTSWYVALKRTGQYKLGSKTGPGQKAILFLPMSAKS

With `CC(C)(C)N1C(=O)[C@H]2[C@H]3[C@H](O)[C@H](O)CC(=NOC[C@@H](O)COCc4ccco4)[C@@H]3CC[C@H]2C1=O`, the composite z-score in experiment [1] is 0.617; in experiment [3] it was -0.0311; in [4] it was -0.0984; in experiment [5], -0.129; in experiment [6], 0.0171; in experiment [7] it was 0.227. Further, the composite z-score is -0.254 in experiment [8]; 0.107 in [9]; 0.506 in experiment [10]; -0.329 in [11]; -0.451 in [12]; -0.0584 in experiment [13]. Further, the composite z-score in experiment [14] was 0.961; in experiment [15], -0.396; in experiment [16], -0.0677; in [18], -0.211; in experiment [19], 0.915. Also, the composite Z-score in experiment [2] is 0.103 (inactive). For the same compound, the z-score in experiment [17] was -0.521; in experiment [20] it was -0.124 (inactive).
Regarding `CCN(CC)CC(O)CN1CCCCc2nc(C)c(C)cc21` (stereo not given), the composite z-score in experiment [1] was 0.401; in experiment [3], 0.0026; in experiment [4] it was -0.195; in [5] it was 0.367; in experiment [6] it was 0.243; in [7] it was -0.072. Further, the composite z-score is 0.334 in experiment [8]; 0.468 in experiment [9]; 0.363 in [10]; 1 in experiment [11]; 0.546 in [12]; -0.0492 in [13]. Further, the composite z-score in [14] was found to be 0.0982; in experiment [15], 0.355; in experiment [16], 0.639; in experiment [18], 0.516; in experiment [19] it was 0.944. For the same compound, the composite Z-score in experiment [2] was -0.336 (inactive). Also, the z-score is 1.09 in experiment [17] and -1.12 (inactive) in experiment [20].
For the compound `CC(C)=CCCC(C)=CCON=C1C[C@@H](O)[C@@H](O)[C@@H]2[C@@H]3C(=O)N(c4cccc(Oc5ccccc5)c4)C(=O)[C@@H]3CC[C@H]12`, the composite z-score is 0.631 in experiment [1]; -0.0288 in [3]; -0.155 in experiment [4]; 0.376 in experiment [5]; 1.23 in experiment [6]; 0.163 in experiment [7]. For the same compound, the composite z-score in experiment [8] worked out at 1.02; in experiment [9] it was 0.492; in experiment [10], 0.609; in [11], 0.364; in experiment [12] it was 1.03; in [13], 0.132. Moreover, the composite z-score in experiment [14] stood at 0.693; in [15], 0.559; in experiment [16], 0.252; in experiment [18], 0.719; in [19], 0.197. In addition, the composite Z-score in [2] was 1.38 (inactive). In addition, the figures for the z-score in experiment [17] and in experiment [20] were -0.137 and 0.664 (inactive), respectively.
As to `COC(=O)[C@@H]1CC[C@H](C)[C@@H](c2ccc(Br)cc2)N1C[C@@H](O)CN=[N+]=[N-]`, the composite z-score is -0.236 in experiment [1]; 0.0016 in [3]; -0.18 in experiment [4]; -0.0121 in experiment [5]; 0.23 in experiment [6]; 0.546 in [7]. Moreover, the composite z-score in experiment [8] is 0.56; in experiment [9], 0.401; in [10], -0.0032; in experiment [11], 0.215; in [12], -0.0633; in experiment [13], -0.0902. Further, the composite z-score in [14] was 0.128; in [15] it was 0.4; in [16], 0.4; in experiment [18], 0.45; in experiment [19], -0.0107. The composite Z-score in experiment [2] was -0.509 (inactive). For the same compound, the z-score in experiment [17] was -0.822; in experiment [20] it was 0.0386 (inactive).
Turning to `CC(C)CON=C1[C@H]2CCn3c(=O)n(C)c(=O)n3[C@H]2[C@H](O)[C@@H]2O[C@H]12`, the composite z-score in [1] was -0.0213; in experiment [3] it was 0.236; in experiment [4] it was -0.139; in experiment [5] it was -0.148; in experiment [6], -0.818; in [7], 0.854. Further, the composite z-score is 0.471 in [8]; 0.783 in [9]; 0.328 in experiment [10]; 0.457 in experiment [11]; 0.398 in experiment [12]; 0.0335 in experiment [13]. Also, the composite z-score in experiment [14] was 0.413; in experiment [15], 0.581; in experiment [16] it was 0.411; in experiment [18] it was 1.02; in experiment [19], 0.324. In addition, the composite Z-score in experiment [2] was -0.483 (inactive). Besides, the z-score in experiment [17] is 0.563; in experiment [20], -0.571 (inactive).
For `CC(C)CON=C1C[C@@H](O)[C@@H](O)[C@@H]2[C@@H]3C(=O)N(Cc4ccc5c(c4)OCO5)C(=O)[C@@H]3CC[C@@H]12`, the composite z-score was 0.713 in [1]; -0.179 in experiment [3]; -0.0891 in experiment [4]; 0.614 in experiment [5]; 0.862 in [6]; -0.0121 in experiment [7]. Moreover, the composite z-score in experiment [8] is 0.853; in experiment [9] it was -0.0113; in [10] it was 0.922; in experiment [11] it was 0.918; in [12] it was 0.245; in experiment [13], 0.227. Besides, the composite z-score is 0.655 in [14]; 0.0087 in experiment [15]; 1.22 in experiment [16]; -0.0226 in [18]; 0.0667 in experiment [19]. For the same compound, the composite Z-score in [2] is 0.311 (inactive). Further, the z-score is 0.0679 in [17] and 0.966 (inactive) in experiment [20].
